In PubChem BioAssay (EPA / NIEHS):
Results filed as inconclusive are left out. The source made the active and inactive calls. Rule for the calls, unless noted: active = hit-call score of the fitted dose curve at least 0.9, where 1 is the maximum; inactive = score below 0.9.

Columns and labels:
[1] = molecular target: human RAR-related Orphan Receptor beta (RORb), RORB (gene 6096) (UniProt Q92753); assay: ATG_RORb_TRANS: Attagene TRANS-FACTORIAL HepG2 Assay for human RAR-related Orphan Receptor beta (RORb) (AID 2283010; active = hit-call score of the fitted dose curve at least 0.9, where 1 is the maximum)
human RAR-related Orphan Receptor beta (RORb), RORB (gene 6096), sequence (Q92753 whole entry, looked up, the tested form may be a part): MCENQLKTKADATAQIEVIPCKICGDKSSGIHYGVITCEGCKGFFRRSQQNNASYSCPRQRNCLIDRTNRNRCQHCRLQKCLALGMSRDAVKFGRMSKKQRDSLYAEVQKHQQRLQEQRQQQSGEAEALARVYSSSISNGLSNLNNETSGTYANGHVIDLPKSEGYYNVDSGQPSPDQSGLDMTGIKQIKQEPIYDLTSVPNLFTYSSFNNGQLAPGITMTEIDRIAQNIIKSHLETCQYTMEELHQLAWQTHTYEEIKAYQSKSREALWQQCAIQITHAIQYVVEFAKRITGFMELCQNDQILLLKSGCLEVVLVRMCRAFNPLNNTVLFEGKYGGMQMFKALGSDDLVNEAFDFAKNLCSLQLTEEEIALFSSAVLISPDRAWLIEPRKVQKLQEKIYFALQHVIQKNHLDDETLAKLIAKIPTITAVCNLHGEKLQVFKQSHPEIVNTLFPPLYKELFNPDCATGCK
Outline: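 Read-out is reporter mRNA induction, quantified by RT-PCR with fluorescent capillary electrophoresis, 24 h post-dose in transiently transfected HepG2 expressing exogenous NR-Gal4 chimera. Activity fitted upward versus DMSO.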

[2] = molecular target: human RAR-related Orphan Receptor gamma (RORg), RORC (gene 6097) (UniProt P51449); assay: ATG_RORg_TRANS: Attagene TRANS-FACTORIAL HepG2 Assay for human RAR-related Orphan Receptor gamma (RORg) (AID 2283011; active = hit-call score of the fitted dose curve at least 0.9, where 1 is the maximum)
human RAR-related Orphan Receptor gamma (RORg), RORC (gene 6097), sequence (P51449 whole entry, looked up, the tested form may be a part): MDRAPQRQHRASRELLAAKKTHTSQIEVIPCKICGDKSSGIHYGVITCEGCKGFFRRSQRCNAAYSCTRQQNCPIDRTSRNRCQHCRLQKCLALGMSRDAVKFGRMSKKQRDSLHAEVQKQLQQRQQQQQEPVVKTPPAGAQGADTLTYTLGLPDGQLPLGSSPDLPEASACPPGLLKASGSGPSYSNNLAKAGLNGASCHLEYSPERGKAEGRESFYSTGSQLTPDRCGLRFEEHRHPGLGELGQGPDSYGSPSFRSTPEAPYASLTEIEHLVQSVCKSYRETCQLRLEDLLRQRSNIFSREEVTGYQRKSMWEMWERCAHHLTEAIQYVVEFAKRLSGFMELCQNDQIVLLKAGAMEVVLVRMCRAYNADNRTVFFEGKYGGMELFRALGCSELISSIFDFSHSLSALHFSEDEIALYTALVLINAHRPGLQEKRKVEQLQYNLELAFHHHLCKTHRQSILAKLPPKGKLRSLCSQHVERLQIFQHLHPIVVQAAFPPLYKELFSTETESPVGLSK
Outline: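 HepG2 cells transiently transfected with GAL4-UAS reporter units and chimeric RORg-Gal4 construct; after 24 h chemical exposure, reporter mRNA measured by RT-PCR with fluorescent capillary electrophoresis, gain of signal fitted against DMSO.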

[3] = molecular target: human Retinoid X Receptor beta (RXRb), RXRB (gene 6257) (UniProt P28702); assay: ATG_RXRb_TRANS: Attagene TRANS-FACTORIAL HepG2 Assay for human Retinoid X Receptor beta (RXRb) (AID 2283013; active = hit-call score of the fitted dose curve at least 0.9, where 1 is the maximum)
human Retinoid X Receptor beta (RXRb), RXRB (gene 6257), sequence (P28702 whole entry, looked up, the tested form may be a part): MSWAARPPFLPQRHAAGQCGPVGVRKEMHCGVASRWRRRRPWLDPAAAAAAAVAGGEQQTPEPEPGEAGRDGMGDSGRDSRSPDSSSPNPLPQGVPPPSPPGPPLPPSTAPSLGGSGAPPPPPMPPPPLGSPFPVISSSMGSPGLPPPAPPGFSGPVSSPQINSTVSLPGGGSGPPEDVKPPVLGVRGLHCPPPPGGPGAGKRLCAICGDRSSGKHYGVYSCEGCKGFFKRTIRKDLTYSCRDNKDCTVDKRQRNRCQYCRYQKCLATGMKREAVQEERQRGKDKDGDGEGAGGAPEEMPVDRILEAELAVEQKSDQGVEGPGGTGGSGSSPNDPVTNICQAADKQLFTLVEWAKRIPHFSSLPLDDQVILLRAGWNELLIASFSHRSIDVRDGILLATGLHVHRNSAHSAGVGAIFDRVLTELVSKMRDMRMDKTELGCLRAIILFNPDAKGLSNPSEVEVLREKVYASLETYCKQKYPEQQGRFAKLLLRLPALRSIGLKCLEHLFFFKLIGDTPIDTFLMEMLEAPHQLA
Outline: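 Readout is reporter transcript induction after 24 h dosing. It is measured by RT-PCR of total RNA followed by fluorescent capillary electrophoresis. HepG2 liver cells carry transfected multiple reporter units driven by an exogenous RXRb-Gal4 fusion; activity is relative to DMSO.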

[4] = molecular target: human Vitamin D Receptor (VDR), VDR (gene 7421) (UniProt P11473); assay: ATG_VDR_TRANS: Attagene TRANS-FACTORIAL HepG2 Assay for human Vitamin D Receptor (VDR) (AID 2283022; active = hit-call score of the fitted dose curve at least 0.9, where 1 is the maximum)
human Vitamin D Receptor (VDR), VDR (gene 7421), sequence (P11473 whole entry, looked up, the tested form may be a part): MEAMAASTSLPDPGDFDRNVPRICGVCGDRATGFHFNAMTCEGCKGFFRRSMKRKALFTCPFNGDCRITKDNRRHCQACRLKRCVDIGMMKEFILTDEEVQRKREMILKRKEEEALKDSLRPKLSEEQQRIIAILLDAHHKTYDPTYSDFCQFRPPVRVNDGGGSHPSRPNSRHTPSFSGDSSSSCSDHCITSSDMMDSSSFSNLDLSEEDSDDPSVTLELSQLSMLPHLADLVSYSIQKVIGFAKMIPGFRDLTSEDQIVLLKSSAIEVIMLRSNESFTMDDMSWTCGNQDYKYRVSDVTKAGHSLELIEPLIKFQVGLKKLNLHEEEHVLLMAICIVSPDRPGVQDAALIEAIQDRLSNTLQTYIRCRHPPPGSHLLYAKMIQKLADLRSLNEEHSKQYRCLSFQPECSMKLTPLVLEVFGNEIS
Outline: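 HepG2 cells were transiently transfected with GAL4-UAS reporter units and a chimeric VDR-Gal4 construct, then dosed for 24 hours. Reporter mRNA was quantified by RT-PCR, fluorescent labeling, HpaI digestion and capillary electrophoresis; gain of signal analysed vs DMSO.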

[5] = molecular target: Retinoic acid receptor RXR-alpha (Homo sapiens) (UniProt P19793); assay: ATG_RXRa_TRANS: Attagene TRANS-FACTORIAL HepG2 Assay for human Retinoid X Receptor alpha (RXRa) (AID 2283012; active = hit-call score of the fitted dose curve at least 0.9, where 1 is the maximum)
Retinoic acid receptor RXR-alpha (Homo sapiens), sequence (P19793 whole entry, looked up, the tested form may be a part): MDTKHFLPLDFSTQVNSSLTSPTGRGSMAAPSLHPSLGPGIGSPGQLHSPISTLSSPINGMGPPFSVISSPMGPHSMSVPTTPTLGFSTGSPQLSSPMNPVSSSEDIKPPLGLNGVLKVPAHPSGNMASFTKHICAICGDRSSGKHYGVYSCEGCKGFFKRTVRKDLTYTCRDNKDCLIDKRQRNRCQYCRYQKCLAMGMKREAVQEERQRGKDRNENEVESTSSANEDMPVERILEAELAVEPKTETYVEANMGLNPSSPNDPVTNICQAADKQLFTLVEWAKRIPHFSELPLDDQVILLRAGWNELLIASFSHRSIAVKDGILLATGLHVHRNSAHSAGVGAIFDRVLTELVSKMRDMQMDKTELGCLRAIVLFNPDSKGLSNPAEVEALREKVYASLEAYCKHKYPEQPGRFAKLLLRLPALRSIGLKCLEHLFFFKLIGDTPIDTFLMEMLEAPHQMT
Outline: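 TRANS format reporting activity of exogenous RXRa-Gal4 chimera in transiently transfected HepG2, 24 h exposure. Reporter transcripts quantified by RT-PCR with capillary electrophoresis, with gain of signal scored relative to DMSO.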

[6] = molecular target: human Thyroid Receptor alpha (THRa1), THRA (gene 7067) (UniProt P10827); assay: ATG_THRa1_TRANS: Attagene TRANS-FACTORIAL HepG2 Assay for human Thyroid Receptor alpha (THRa1) (AID 2283014; active = hit-call score of the fitted dose curve at least 0.9, where 1 is the maximum)
human Thyroid Receptor alpha (THRa1), THRA (gene 7067), sequence (P10827 whole entry, looked up, the tested form may be a part): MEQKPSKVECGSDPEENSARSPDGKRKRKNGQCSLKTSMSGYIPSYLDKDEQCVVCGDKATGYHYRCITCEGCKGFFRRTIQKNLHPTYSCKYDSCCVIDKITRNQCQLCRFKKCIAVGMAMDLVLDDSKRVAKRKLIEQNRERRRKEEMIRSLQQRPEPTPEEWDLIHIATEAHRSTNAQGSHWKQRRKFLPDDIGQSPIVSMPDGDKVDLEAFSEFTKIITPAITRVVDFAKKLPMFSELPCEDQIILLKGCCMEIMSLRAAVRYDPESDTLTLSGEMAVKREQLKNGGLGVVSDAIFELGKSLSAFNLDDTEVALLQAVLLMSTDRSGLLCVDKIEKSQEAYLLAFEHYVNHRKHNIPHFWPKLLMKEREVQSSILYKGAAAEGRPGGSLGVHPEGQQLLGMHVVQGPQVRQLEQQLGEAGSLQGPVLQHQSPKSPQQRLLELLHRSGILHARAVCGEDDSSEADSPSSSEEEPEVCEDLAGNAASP
Outline: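 HepG2 cells transiently transfected with chimeric NR-Gal4 and GAL4-UAS reporter units, dosed 24 h. Reporter mRNA quantified by RT-PCR, fluorescent labeling, HpaI digestion and capillary electrophoresis; gain-of-signal fit versus DMSO.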

[7] = read-out: E-selectin (Homo sapiens) (UniProt P16581); assay: BSK_3C_Eselectin: BioMAP Diversity Plus: 3C Assay for Eselectin Biomarker Activity (AID 2283015); conditions: primary human endothelial cells (HUVEC); actives raise or lower the signal
Outline: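 Primary human umbilical vein endothelial cells (3C system), read 24 h after compound addition; E-selectin measured by ELISA. Bidirectional curve fitting against DMSO baseline; cytotoxicity by parallel SRB total-protein staining.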

[8] = read-out: Interleukin-1 alpha (IL1a), IL1A (gene 3552); assay: BSK_BE3C_IL1a: BioMAP Diversity Plus: BE3C Assay for Interleukin-1 alpha (IL1a) Biomarker Activity (AID 2283016); conditions: primary human bronchial epithelial cells; actives raise or lower the signal
Outline: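 IL-1a measured by ELISA after 24 h treatment of human primary bronchial epithelial cells, with gain or loss of signal fitted versus DMSO. Parallel cultures stained with SRB gauge overt cytotoxicity.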

[9] = read-out: Monocyte Chemoattractant Protein-1 (MCP1), CCL2 (gene 6347); assay: BSK_3C_MCP1: BioMAP Diversity Plus: 3C Assay for Monocyte Chemoattractant Protein-1 (MCP1) Biomarker Activity (AID 2283017); conditions: primary human endothelial cells (HUVEC); actives raise or lower the signal
Outline: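 Human umbilical vein endothelial cells (3C system) exposed to chemicals for 24 h; MCP-1 quantified by ELISA against the DMSO baseline with bidirectional fitting, and parallel SRB staining used to assess cytotoxicity.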

[10] = read-out: Monocyte Chemoattractant Protein-1 (MCP1), CCL2 (gene 6347); assay: BSK_4H_MCP1: BioMAP Diversity Plus: 4H Assay for Monocyte Chemoattractant Protein-1 (MCP1) Biomarker Activity (AID 2283018); conditions: primary human endothelial cells (HUVEC); actives raise or lower the signal
Outline: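 ELISA of MCP-1 (CCL2) 24 h after chemical dosing of HUVEC in the BioMAP 4H system. Gain or loss versus DMSO fitted; parallel SRB staining (560 nm) tracked overt cytotoxicity.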

[11] = read-out: Human Leukocyte Antigen - DR isotype (HLADR), HLA-DRA (gene 3122); assay: BSK_3C_HLADR: BioMAP Diversity Plus: 3C Assay for Human Leukocyte Antigen - DR isotype (HLADR) Biomarker Activity (AID 2283019); conditions: primary human endothelial cells (HUVEC); actives raise or lower the signal;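 note: ELISA of cell-surface HLA-DR on HUVEC 24 h after dosing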
Outline: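 HUVEC monoculture, HLA-DR measured by ELISA 24 h after chemical dosing. Fitted bidirectionally against DMSO baseline; parallel SRB staining assessed cytotoxicity, with 3C proliferation read by SRB at 48 h.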

[12] = read-out: Interleukin-8 (IL8), CXCL8 (gene 3576); assay: BSK_3C_IL8: BioMAP Diversity Plus: 3C Assay for Interleukin-8 (IL8) Biomarker Activity (AID 2283020); conditions: primary human endothelial cells (HUVEC); actives raise or lower the signal
Outline: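 IL-8 was measured by ELISA in HUVEC cultures 24 h after chemical dosing, with gain or loss of signal fitted relative to DMSO. Parallel SRB total-protein staining tracked overt cytotoxicity.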

[13] = read-out: Monokine induced gamma interferon (MIG), CXCL9 (gene 4283); assay: BSK_3C_MIG: BioMAP Diversity Plus: 3C Assay for Monokine induced gamma interferon (MIG) Biomarker Activity (AID 2283021); conditions: primary human endothelial cells (HUVEC); actives raise or lower the signal
Outline: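 ELISA measurement of MIG in human umbilical vein endothelial cells 24 h after treatment. Cytotoxicity tracked by SRB staining in parallel cultures; gain or loss of signal fitted relative to DMSO.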

[14] = BSK_3C_SRB: Viability Assessment in the BioMAP Diversity Plus: 3C Assay (AID 2283023); conditions: primary human endothelial cells (HUVEC);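 note: fitted both ways against DMSO so a hit may be signal rise or drop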
Outline: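 Human umbilical vein endothelial cells in the 3C system, treated 24 h. Total protein measured by 0.1% sulforhodamine B staining after 10% TCA fixation, read at 560 nm; bidirectional fit versus DMSO.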

[15] = read-out: Matrix Metallopeptidase 1 (MMP1), MMP1 (gene 4312); assay: BSK_BE3C_MMP1: BioMAP Diversity Plus: BE3C Assay for Matrix Metallopeptidase 1 (MMP1) Biomarker Activity (AID 2283024); conditions: primary human bronchial epithelial cells; actives raise or lower the signal
Outline: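 ELISA measurement of MMP-1 after 24 h compound exposure of primary human bronchial epithelial cells. Changes in either direction fitted relative to DMSO; parallel SRB staining checked overt cytotoxicity.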

[16] = BSK_3C_Vis: BioMAP Diversity Plus: 3C Assay for Morphology Visualization (AID 2283025); conditions: primary human endothelial cells (HUVEC);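 note: fitted both ways so gain or loss versus DMSO counts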
Outline: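 Light-microscopy visualization of HUVEC cultures at 24 h post-treatment, with DMSO as baseline for bidirectional fitting.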

[17] = read-out: Pselectin, SELP (gene 6403); assay: BSK_4H_Pselectin: BioMAP Diversity Plus: 4H Assay for Pselectin Biomarker Activity (AID 2283026); conditions: primary human endothelial cells (HUVEC); actives raise or lower the signal
Outline: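 ELISA of surface P-selectin on HUVEC, 24 h after dosing, with parallel SRB staining (0.1% after 10% TCA fixation, 560 nm) for overt cytotoxicity. Activity fitted in both directions relative to DMSO.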

[18] = BSK_4H_SRB: Viability Assessment in the BioMAP Diversity Plus: 4H Assay (AID 2283027); conditions: primary human endothelial cells (HUVEC);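 note: cells exposed to compound for 24 h before staining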
Outline: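 Cytotoxicity read-out in primary human endothelial cells: after 24 h compound exposure, cells were TCA-fixed (10%), stained with 0.1% SRB and absorbance taken at 560 nm. Values fitted in both directions relative to DMSO.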

[19] = BSK_BE3C_SRB: Viability Assessment in the BioMAP Diversity Plus: BE3C Assay (AID 2283028); conditions: primary human bronchial epithelial cells
Outline: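 Human bronchial epithelial primary cells in confluent culture, 24 h after chemical dosing; total protein by 0.1% SRB staining after 10% TCA fixation, read at 560 nm. Bidirectional fitting versus DMSO baseline.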

[20] = read-out: Thrombomodulin, THBD (gene 7056); assay: BSK_3C_Thrombomodulin: BioMAP Diversity Plus: 3C Assay for Thrombomodulin Biomarker Activity (AID 2283029); conditions: primary human endothelial cells (HUVEC); actives raise or lower the signal
Outline: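 ELISA measurement of thrombomodulin on HUVEC surface 24 h after chemical dosing; activity fitted in both directions relative to DMSO vehicle.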

Measured: AC50

E-selectin (Homo sapiens), sequence (P16581 whole entry, looked up): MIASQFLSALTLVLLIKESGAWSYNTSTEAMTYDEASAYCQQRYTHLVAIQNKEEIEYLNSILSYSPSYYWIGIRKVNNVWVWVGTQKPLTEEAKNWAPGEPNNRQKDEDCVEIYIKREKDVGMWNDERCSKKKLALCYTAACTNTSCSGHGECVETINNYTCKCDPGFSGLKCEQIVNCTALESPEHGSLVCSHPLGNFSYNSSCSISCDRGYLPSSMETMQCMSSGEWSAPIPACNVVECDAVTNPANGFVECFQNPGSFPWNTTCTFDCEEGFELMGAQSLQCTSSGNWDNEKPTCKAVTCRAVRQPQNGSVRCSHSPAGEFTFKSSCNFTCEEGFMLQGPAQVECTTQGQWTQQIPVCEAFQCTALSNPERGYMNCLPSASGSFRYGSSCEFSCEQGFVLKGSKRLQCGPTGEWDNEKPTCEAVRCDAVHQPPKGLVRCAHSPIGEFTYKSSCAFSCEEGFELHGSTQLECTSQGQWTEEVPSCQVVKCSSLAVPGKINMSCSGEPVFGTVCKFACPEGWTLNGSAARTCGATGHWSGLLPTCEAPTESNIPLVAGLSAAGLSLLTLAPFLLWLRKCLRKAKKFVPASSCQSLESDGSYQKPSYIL

Nc1ccnc(=O)[nH]1
inactive: [1] | [2] | [3] | [4]

CCCCCC[C@@H](O)C/C=C\CCCCCCCC(=O)OCC(O)CO (stereo partly specified)
active: [3] 85 µM
inactive: [1] | [5] | [6] | [4]

O=C1CCCCCCCCCCC1
active: [3] 44.4 µM
not listed: [2] | [4] | [6] | [20]
inactive: all other assays above

CC(C)(O)Cc1ccccc1
inactive: [1] | [2] | [6]

COc1cc(C)ccc1O
inactive: [1] | [5] | [3] | [6] | [4]

CCCCCCCCC(CO)CCCCCC (stereo unspecified)
active: [3] 21.9 µM | [9] 5.93 µM
not listed: [2] | [6]
inactive: all other assays above

Nc1ccc(C(=O)O)cc1
not listed: [3] | [4] | [5] | [6] | [20]
inactive: all other assays above

Cc1ccc2c(c1)CCCN2
inactive: [1] | [5] | [3]

CC(c1cc(C(C)(C)C)cc(C(C)(C)C)c1O)c1cc(C(C)(C)C)cc(C(C)(C)C)c1O
active: [3] 1.83 µM | [7] 1.21 µM | [17] 0.965 µM
not listed: [2] | [4] | [20]
inactive: all other assays above

Nc1ccc(Cl)c(N)c1
inactive: [1] | [5] | [3] | [6]

CC(C)C(=O)OCCc1ccccc1
not listed: [3] | [4] | [5] | [16]
inactive: all other assays above
